# Results reported in PubChem BioAssay AID1209 (Sanford-Burnham Center for Chemical Genomics, 2008).
# Screen size: about 190,000 compounds; about 810 (0.43%) were called active. The sample as a whole holds a higher share of actives than the screen did. Values without a mark were called inactive. Rule as the data show it: active = inhibition above about 50%; inactive = the rest.
# Biological target: Mannose-6-phosphate isomerase (Homo sapiens) (UniProt P34949)
# Assay: MPI enzyme activity inhibition – biochemical, fluorescence intensity, coupled assay, primary screen (AID 1209);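 also: plate controls were DMSO vehicle for no effect and wells lacking substrate for full effect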
# Conditions: purified PMI enzyme, at 20 µM, stronger effect = higher value
# Chain of Mannose-6-phosphate isomerase (Homo sapiens) (P34949 whole entry, looked up): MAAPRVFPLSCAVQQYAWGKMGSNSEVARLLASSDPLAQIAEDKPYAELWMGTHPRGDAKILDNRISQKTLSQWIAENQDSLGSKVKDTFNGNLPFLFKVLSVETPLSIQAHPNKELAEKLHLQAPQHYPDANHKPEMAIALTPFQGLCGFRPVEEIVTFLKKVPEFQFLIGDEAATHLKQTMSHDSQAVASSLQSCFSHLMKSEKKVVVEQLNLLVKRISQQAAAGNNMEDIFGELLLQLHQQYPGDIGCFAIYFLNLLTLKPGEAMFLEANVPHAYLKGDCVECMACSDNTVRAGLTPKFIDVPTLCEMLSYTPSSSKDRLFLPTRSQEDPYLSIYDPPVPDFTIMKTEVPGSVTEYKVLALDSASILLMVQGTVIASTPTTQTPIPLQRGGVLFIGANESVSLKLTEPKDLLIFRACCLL
row,Compound,inhibition
1,Cc1ccc(-c2n[nH]c(=S)n2/N=C/c2ccncc2)cc1,-12%
2,COc1ccc(C(=O)NC(C)c2ccccc2)cc1Br (centres undefined),3.2%
3,COc1ccc(C(=O)/C=C/C(=O)N(Cc2ccccc2OC)C(C(=O)NC2CCCCC2)c2ccncc2)c(O)c1 (centres undefined),13.1%
4,O=C(O)c1cccc(C(=O)O)n1,58% (active)
5,COc1cc(N)c(Cl)cc1Cl,-7.9%
6,O=C(Cn1cc(/C=N/NC(=O)c2ccccc2Br)c2ccccc21)Nc1ccc(F)cc1,5.7%
7,COC(=O)c1c(C(=O)OC)c2cc(C(=O)c3ccccc3)ccn2c1Cl,-15.3%
8,O=c1cc(-c2ccc(O)c(O)c2)oc2c(C3O[C@H](CO)[C@@H](O)[C@H](O)[C@H]3O)c(O)cc(O)c12 (some centres undefined),51.9% (active)
9,Cc1ccc(NC(=O)CN(C)S(=O)(=O)c2cccc3cccnc23)cc1,11.9%
10,CCC1=[N+](C)c2cccc3cccc(c23)N1C,51% (active)
11,O=C(NN1CCN(Cc2ccccc2Cl)CC1)c1ccc(Br)cc1,-9.1%
12,CCOC(=O)NC1(NC(C)C)Oc2ccccc2O1,12.2%
13,O=C(Nc1cccc(O)c1)c1noc2c1CCCCC2,-1.4%
14,CCOC(=O)c1c(C)oc2c1c(CN1CCN(C(=O)OCC)CC1)c(O)c1ccccc12,25.1%
15,O=C(Cc1coc(-c2ccc(F)cc2)n1)N1CCOCC1,1%
16,C#CCOCCOCCOCCNc1nc(N2CCOCC2)nc(N2CCN(C(=O)[C@H](C)n3cc(CCCN=C(N)N)nn3)CC2)n1,-9.8%
17,Cc1cc(N2CCOCC2)nc2ccc(NC(=O)C3CCC(C)CC3)cc12 (centres undefined),-6%
18,CCOC(=O)c1cccc(NC(=O)CSc2nnnn2C)c1,-7.4%
19,FC(F)(F)c1cccc(Cn2c3[n+](c4ccc(C(F)(F)F)cc42)CCCCC3)c1,1.3%
20,Cc1cc(F)ccc1S(=O)(=O)N1CCCOC1CNC(=O)C(=O)NCc1ccco1 (centres undefined),-3.1%
21,CCCCCc1nc2c(=O)[nH]c3ccccc3c2o1,102% (active)
22,COc1ccc2[nH]cc(CCn3ccc(=O)c(C)c3C)c2c1,0.3%

row,Compound,inhibition
1,O=C(CCN1C(=O)C2CC=C(Cl)CC2C1=O)NC1CCCCC1 (centres undefined),-7.8%
2,Cc1ccc(NS(=O)(=O)c2cc(NC(=O)c3ccc4c(c3)NC(=O)CS4)ccc2Cl)c(C)c1,59.3% (active)
3,CCN(CC)S(=O)(=O)N1CCC(C(=O)NCCN2CCOCC2)CC1,-6.8%
4,COc1ccc(N2CCN(C(=O)c3cccn4c(=O)c5ccccc5nc34)CC2)cc1,-5.8%
5,O=C(NNC(=O)C(c1ccccc1)c1ccccc1)c1ccccn1,10.3%
6,c1ccc2[nH]c(SCCN3CCOCC3)nc2c1,-3.1%
7,CC(C)(C)Cc1nnc(NC(=O)Cc2ccc([N+](=O)[O-])cc2)s1,-4.5%
8,CCNc1ccc(C(=O)OCC(=O)NCCN2C(=O)CSC2=O)cc1[N+](=O)[O-],-6.6%
9,CC(=O)Nc1ccc(C(=S)NCc2ccco2)cc1,9.7%
10,CN1C(=O)/C(=C/C=C2\SCCN2C)N(C)C1=S,45.3%
11,COc1cccc(N2CCN(Cc3ccsc3)CC2)c1,-5.2%
12,COC(=O)c1sccc1NC(=O)CSc1ccccc1N,12.4%
13,CN(CC(=O)NC1CCCCCC1)S(=O)(=O)c1ccc2c(c1)n(C)c(=O)c(=O)n2C,2.1%
14,Cc1oc2c(c1C(=O)N1CCC(C)CC1)C(=O)c1ccccc1C2=O,1.3%
15,Cc1ccc(COc2ccc(Br)cc2/C=N/O)cc1,19.7%
16,COc1cccc(NC(=S)Nc2cccnc2)c1,10.6%
17,Cc1c(N=C2C=C(Br)C(=O)C(Br)=C2)c(=O)n(-c2ccccc2)n1C,64.3% (active)
18,C/C(=N\O)C(=O)NCCN1CCCCC1,1.5%
19,COc1ccc(-c2csc(NC(=O)c3cc(=O)c4ccccc4o3)n2)cc1OC,-9.2%
20,COc1cc(C2NC(=O)NC(c3ccccc3)=C2C(C)=O)ccc1OCC#N (centres undefined),20.2%
21,CCn1c(N)c(C(=O)NCC2CCCO2)sc1=S (centres undefined),70.4% (active)
22,CC(=O)c1cnn(-c2cc(Oc3cccc(C)c3)ncn2)c1C,16.6%
